Screening results as filed in PubChem.
BAZ2B inh = blocks human BAZ2B | Q9UIF8 | AlphaScreen BAZ2B-H3K14Ac peptide displacement | Potency, µM (highest dose often 114 µM), for inactives: at the top dose activity change, negative = inhibition, most hits filed as inhibitors | hit rate 4.4% among 360,000; also: potency is read from the fitted curve at half-maximal effect; % is scaled to controls: 0 for no effect and ±100 for the full control effect; nearly all actives have a fitted effect of over 60% in size
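In this displacement format the biotinylated H3(5-23) peptide acetylated at Lys14 serves as ligand at 50 nM, with BAZ2B at 50 nM in PBS pH 7.4 containing 0.01% Tween-20. Donor and acceptor beads are 10 ug/mL final.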
HP1b binding inh = blocks HP1-beta chromodomain binding to methylated histone tails; P83916; AlphaScreen HP1-beta / biotin-H3K9me3 peptide binding; Potency, µM (titrated, usually from 114 µM), for inactives: at the top dose activity change, negative = inhibition, actives largely listed as inhibitors; hit rate 0.56% among 390,000; AID 540317; also: potency is read from the fitted curve at half-maximal effect; nearly all actives have a fitted effect of over 70% in size
Target sequence (P83916 whole entry, looked up): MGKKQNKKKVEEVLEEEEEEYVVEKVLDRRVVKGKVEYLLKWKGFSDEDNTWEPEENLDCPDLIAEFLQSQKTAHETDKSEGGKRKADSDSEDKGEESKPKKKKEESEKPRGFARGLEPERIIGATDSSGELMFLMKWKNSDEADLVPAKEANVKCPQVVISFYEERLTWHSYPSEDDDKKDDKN
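Compound inhibition of the preformed complex between 50 nM HP1-beta and 50 nM biotinylated H3K9me3 peptide was read by AlphaScreen. Buffer was PBS pH 7.4 with 0.01% Tween-20. Incubations ran 30 min at room temperature, with 10 ug/mL donor/acceptor beads.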
G9a inh = inhibitors of human histone lysine methyltransferase G9a; G9a H3K9 monomethylation, AlphaScreen, 2 h; AID 504332; hit rate 8.8% among 350,000; Q96KQ7; Potency, µM (series often up to 102 µM), for the others: at the highest dose activity, negative = inhibition, usual class: inhibitors; also: potency is read from the fitted curve at half-maximal effect; % is scaled to controls: 0 for no effect and ±100 for the full control effect; nearly all actives have a fitted effect of over 75% in size
Target sequence (Q96KQ7 913-1193 limits assumed): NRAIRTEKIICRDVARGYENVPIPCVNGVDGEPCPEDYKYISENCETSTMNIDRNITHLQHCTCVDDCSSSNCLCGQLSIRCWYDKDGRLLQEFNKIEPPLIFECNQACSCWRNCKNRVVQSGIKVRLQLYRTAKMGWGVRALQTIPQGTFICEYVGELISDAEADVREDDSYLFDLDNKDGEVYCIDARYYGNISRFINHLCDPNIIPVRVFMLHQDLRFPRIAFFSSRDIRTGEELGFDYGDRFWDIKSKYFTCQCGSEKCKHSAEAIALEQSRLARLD
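Chemiluminescent proximity detection of H3K9 monomethylation, read after 10 min bead incubation in the dark. Reaction: 20 nM G9a, 500 nM biotin-H3K9 peptide, 20 uM SAM cofactor, 2 h, room temperature, following 15 min enzyme-compound preincubation.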
JMJD2A Tudor = inhibitors of human JMJD2A Tudor domain. O75164. AlphaScreen JMJD2A-Tudor / H3K4me3 peptide binding. Potency, µM (series often up to 114 µM), for inactives: at the top dose activity change, negative = inhibition, most hits filed as inhibitors. hit rate 4.4% among 390,000. AID 504339; also: potency is read from the fitted curve at half-maximal effect; % is scaled to controls: 0 for no effect and ±100 for the full control effect; nearly all actives have a fitted effect of over 50% in size
Six1-Eya2 inh = Six1/Eya2 interaction inhibition; AlphaScreen GST-Six1/His-Eya2 binding, biochemical; active compounds read low; activity change, % (no concentration beside the values); hit rate 0.56% among 360,000; AID 651725; in the data active = activity change below about -65%; inconclusive = mostly about -30% to -63%; also: % is scaled to controls: 0 for no effect and ±100 for the full control effect
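GST-Six1 + His-Eya2 (5X stock: 250/500 nM); Tris pH 8.0, 300 mM NaCl, 0.05% BSA, 0.02% Tween 20; GSH donor/Ni acceptor beads; 1 h 37 °C dark; AlphaScreen readout.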
CtBP-E1A inh = blocks the CtBP interaction with E1A; AlphaScreen GST-E1A/His-CtBP binding, 1536-well; active compounds read low; activity change, % (concentration not given with the values); hit rate 0.49% among 340,000; in the data active = activity change below about -65%; inconclusive = mostly about -30% to -63%; also: % is scaled to controls: 0 for no effect and ±100 for the full control effect
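Protein mix (5X: 125 nM each GST-E1A, His-CtBP) was incubated with pinned compound 2 h at 37 deg C in dark, in 50 mM Tris pH 8.0 buffer with 300 mM NaCl. Glutathione donor and nickel acceptor beads followed; AlphaScreen signal read after 1 h.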
Active calls of the source: *; ? = inconclusive; / = no result given; [ ] = remark or other dose. In the library only some 10% were active in any assay of this set; here they are far more common. Unless noted, calls follow the shape of the dose curve; as a rule, active = well fitted inhibition curve with a large enough effect; inconclusive = small, poorly fitted or top-dose-only effect; inactive = no such curve, though single readings can be large or run the other way.

SMILES	BAZ2B inh	HP1b binding inh	G9a inh	JMJD2A Tudor	Six1-Eya2 inh	CtBP-E1A inh
CC(C)c1ccc(CN(C(=O)C2COc3ccccc3O2)C2CCS(=O)(=O)C2)cc1 (centres undefined)	-7%	6%	/	-19%	-2	-4
COc1ccc([N+](=O)[O-])c(C=CC(=O)c2ccccn2)c1	/	/	/	/	-18	1
Cc1cc2c(Nc3ccc(C(=O)O)cc3)ncnc2s1	-3%	30%	/	-9%	7	-18
COc1ccc(-c2nc(-c3ccccc3)c(-c3cc([N+](=O)[O-])ccc3C)[nH]2)cc1OC	45µM*	?	?	-18%[11.4 µM]	-29	-26
CCOc1ccc(CCNC(=O)C2CC=CCC2C(=O)OC(C)C)cc1OCC (centres undefined)	-2%	27%	13%	-2%	5	2
Cc1ccc(CNC(=O)c2ccc3c(c2)S(=O)(=O)c2ccccc2C3=O)o1	/	-34%	/	?	-26	-16
CCC(C)Nc1nc(-c2ccc3c(c2)NC(=O)CO3)cs1 (centres undefined)	?	-1%	50µM*	?	-7	9
CN(CCCNC(=O)C1CCC(=O)N1Cc1ccccc1Cl)c1ccccc1 (centres undefined)	-33%	-3%	12%	-27%	-5	-10
Cc1nnc(NC(=O)c2ccc3ccccc3c2)o1	28µM*	31%	7%[59 µM]	50µM*	?	?
COc1ccc(OC)c2[nH]c(=O)c(CCNS(=O)(=O)c3ccc(F)cc3)cc12	-12%	9%	-7%	-7%	-12	-3
CN(C)S(=O)(=O)c1cccc(NC(=S)NCCCn2ccnc2)c1	79µM*	14%	-1%	-4%[57.1 µM]	-2	0
COc1ccc(C2C3C=CCC(c4cccc(-c5ccc(N(C)C)cc5)c4)C3C(=O)N2Cc2ccccc2)cc1Cl (centres undefined)	/	-11%	/	?	/	/
O/N=C/c1ccc2cccc(OCc3ccccc3)c2n1	-27%	25%	20µM*	-14%	-5	-3
COc1ccc2[nH]c(=O)c(CN(c3ccccc3OC)S(=O)(=O)c3ccccc3)cc2c1	-32%	37%	56µM*	-21%	-8	-3
CCC(C)Sc1nc2c(c(=O)[nH]c(=O)n2C)n1CC(O)COc1ccccc1C (centres undefined)	9%	-32%	5.6µM*	-19%[57.1 µM]	1	0
N#CC1=C2SCN(Cc3ccccc3)CN2C(=O)CC1c1cccs1 (centres undefined)	-14%	-21%	2µM*	-28%	-2	-8
CCOc1ccc(/C(CCC(=O)O)=N/NC(=S)NC(C)C)cc1	-26%	-10%	22µM*	-20%	12	0
Fc1ccc(-c2n[nH]c(=S)n2Cc2ccccc2)cc1	-1%	6%	?	18µM*	-18	-4
Cc1cc(-c2ccc(C(C)C)c(S(=O)(=O)NCc3ccco3)c2)on1	50µM*	23%	79µM*	-34%	-7	-7
CCOC(=O)c1nc(C)sc1-c1ccnn1S(=O)(=O)c1ccc(C)cc1	?	51%	-6%	1%	-2	-14
O=C(CN1CCCCCC1)Nc1ccc(F)c(F)c1	50µM*	?	32µM*	8.9µM*	0	4
Cc1ccc(O)c(N=NC2=C(O)CC(C)(C)CC2=O)c1	32µM*	-33%	?	56µM*	-90*	-4
COc1ccc(NC(=O)CN2CCN(CC(=O)Nc3ccccc3Cl)CC2)c(OC)c1	-1%	29%	45µM*	-12%	3	8
CCCC(=O)Nc1nc(-c2ccc(OC)cc2)cs1	-5%	11%	11%[12.7 µM]	-11%	6	3
CCC(C(=O)OC(C)C(=O)Nc1ccc(Cl)cn1)c1ccccc1 (centres undefined)	19%	60%	78%	23%	2	8
O=C(C1CCCN(C2CC(=O)N(c3ccc(F)cc3)C2=O)C1)N1CCCC1 (centres undefined)	-9%	28%	45µM*	32µM*	-4	1
CNCCCNC(=O)c1ccc(/C=N/O)nc1	22µM*	18%	?	20µM*	-69*	?
